According to PubChem BioAssay AID504362 (National Center for Advancing Translational Sciences (NCATS), 2011):
Inconclusive results are not listed. Activity calls are given as the source filed them. The call rests on the fitted dose curve; in most records, active means well fitted activation curve with a large enough effect; inconclusive means small, poorly fitted or top-dose-only effect; inactive means flat fitted curve, though single readings scatter.

assay: qHTS Assay for Identifying a Potential Treatment of Ataxia-Telangiectasia: SAR for Probe; conditions: F2112 A-T fibroblasts, NCS-induced pKAP1 AlphaLISA; series mostly up to 76.9 µM; activation: at the top concentration
Source text: NIH Chemical Genomics Center [NCGC] NIH Molecular Libraries Probe Centers Network [MLPCN] MLPCN Grant: MH089030-01 Assay Submitter (PI): Wei Zheng and Yosef Shiloh Ataxia-telangiectasia (A-T) is a devastating and progressive disease for which, there is no cure. Although A-T is a multisystem disease, it is stereotyped characterized by its neurological symptoms such as truncal ataxia, due to cerebellar cortical degeneration of the Purkinje and granule cells. Other symptoms of A-T are telangiectasias (dilated blood vessels), primary immunodeficiency, marked sensitivity to ionizing radiation (IR), chromosomal instability and predisposition to cancer. The underlying genetic cause of A-T is null mutations in the ATM (A-T mutated) gene. ATM is a nuclear serine/threonine kinase that functions as a master regulator of the cellular responses to double strand breaks (DSBs) in the DNA. Upon activation by DSBs, ATM phosphorylates a plethora of downstream targets, including KAP-1 on […]. KAP-1 phosphorylation occurs shortly in response to DSBs and mediates global chromatin relaxation, which facilitates DSB repair. To screen for small molecules that will compensate for the loss of ATM in cells derived from A-T patients, we monitored KAP-1 phosphorylation as a readout for ATM-like activity using an AlphaLISA assay. This set of data is for analogs of the probe molecule in the primary screening assay.
qHTS Assay Protocol: Step,Parameter,Value,Description 1. Cell Plating, 3 ul, 500 cells/well in OPTI-MEM, 1% FBS, 1% Pen/Strep 2. Incubation, 16-24 hr, 37C, 5% CO2, 95% humidity 3. Library compounds, 23 nl, 76.7 - 0.61uM dilution series final concentration 4. Incubation, 60 min, 37C, 5% CO2, 95% humidity 5. Reagent, 1 ul, 1600 ng/ml NCS in PBS + 0.05% BSA + 0.005% Tween 20 6. Incubation, 30 min, 37C, 5% CO2, 95% humidity 7. Reagent, 1 ul, Premixed detection reagents and lysis buffer 8. Reagent, 1 ul, 0.6% Antifoam A 9. Incubation, 6 hr, 25C, 95% humidity 10. Readout, EnVision, EnVision plate reader. AlphaScreen 1536-well protocol Cells were plated using medium-binding white solid-bottom tissue culture treated Kalypsys plates. Multidrop dispense of 3 uL of F2112 (hTERT immortalized A-T patient fibroblast cells). Detection reagent and lysis buffer was 3.75nM Rab-a-pKAP1 antibody bound to 75 ng/ul AlphaScreen SA donor bead, 3.75 nM Biot-M-a-KAP1 antibody bound to AlphaLISA protein A acceptor bead, 0.5x protease inhibitor cocktail and 0.25x PerkinElmer lysis buffer. EnVision protocol for 1536-well AlphaScreen read (30ms excitation, 100ms read), about 10 min/plate.

Row | Compound | Potency | activation
1 | C=CCSc1nc2ccccc2n1C(=O)/C=C/c1ccc(OC)c(OC)c1 | 14.6 µM (active) | –
2 | COc1cc(/C=C/C(=O)c2ccccc2)cc(OC)c1OC | 46.3 µM (active) | –
3 | CC1(C)C=Cc2c(O)cc(O)c(C(=O)/C=C/c3ccccc3)c2O1 | 46.3 µM (active) | –
4 | CN1CCN(c2nc(C3=C(c4c[nH]c5ccccc45)C(=O)NC3=O)c3ccccc3n2)CC1 | – | 8.76% (inactive)
5 | COc1c(C(=O)/C=C/c2ccccc2)ccc2c1C=CC(C)(C)O2 | 36.8 µM (active) | –
6 | COc1cc(/C=C/C(=O)n2cnc3ccccc32)cc(OC)c1OC | 13 µM (active) | –
7 | CC1(C)C=Cc2ccc(O)c(C(=O)/C=C/c3ccccc3)c2O1 | 36.8 µM (active) | –
8 | C=CCSc1nc2ccccc2n1C(=O)/C=C/c1ccc(F)cc1 | 9.23 µM (active) | –
9 | CC(C)=C/C=C/C(=O)c1ccccc1O | – | -16.1% (inactive)
10 | O=C(/C=C/c1ccccc1)n1cnc2ccccc21 | – | -15.5% (inactive)
